Results published in PubChem BioAssay (Tox21).
Inconclusive results are not listed. Active and inactive are the calls of the source. The call rests on the fitted dose curve; in most records, active means well fitted cell-killing curve with a large enough effect in the repeat runs; inconclusive means weak or mixed curves; inactive means flat fitted curve, though single readings scatter.

Experiment: qHTS RealTime-Glo MT Cell Viability Assay in HepG2 cells - 8 hour (AID 1224873); further: nearly all actives have a fitted effect of over 55% in size
Details: RealTime-Glo luminescence; series mostly up to 76.8 µM; viability change, negative = cytotoxic: at the top concentration
Excerpt: National Center for Advancing Translational Sciences [NCATS]
NIH Chemical Genomics Center [NCGC]
U.S. Environmental Protection Agency [EPA]
National Institutes of Environmental Health Sciences [NIEHS]
National Toxicology Program [NTP]
U.S. Food and Drug Administration [FDA]
Measure of cell viability is critical in the cell-base assay. Analysis of cell viability is necessary for the characterization of cell responses to cytotoxic drugs and environmental stress. A RealTime-Glo MT Cell Viability Assay to monitor cell viability in real time of continues cell culture during 40 hours of compound treatment was used to screen Tox21 10K library compounds in HepG2 cells. The RealTime-Glo MT Cell Viability Assay is a nonlytic, homogeneous, bioluminescent method to measure cell viability in real time using a simple, plate-based method. The assay involves adding NanoLuc luciferase and a cell-permeant prosubstrate to cells in culture. Viable cells reduce the proprietary prosubstrate to generate a substrate for NanoLuc luciferase. This substrate diffuses from cells into the surrounding culture medium, where it is rapidly used by the NanoLuc Enzyme to produce a luminescent signal. The signal correlates with the number of viable cells, making the assay well suited for cytotoxicity studies.
Tox21 Assay Protocol Summary:
The mixture of HepG2 cell suspension and reagents were dispensed at 600cells/6 ul/well in 1536-well tissue culture treated black solid bottom plates using a Multidrop dispenser. After the assay plates were incubated at a 37 C/5% CO2 incubator for 5 hours, 23 nL of compounds dissolved in DMSO, positive and negative controls was transferred to the assay plate by a pintool work station. The plates were incubated at 37 C for 40 hours. The luminescence intensity were measured at 0h, 8h, 16h, 24h, 32h and 40h time points using ViewLux plate reader during compound treatment.
On the % scale 0 is the no-effect control and ±100 the full control effect; potency means the concentration at half of the fitted maximal effect.

Row | SMILES | viability change, negative = cytotoxic | Potency
1 | CNC(=O)O/N=C(\C)C(C)S(C)(=O)=O (stereo not given) | 0.19% [at 725 µM] (inactive) | 
2 | Oc1cc(Cl)cc(Cl)c1 | -5.28% (inactive) | 
3 | O=[N+]([O-])c1cc(C(F)(F)F)c(Cl)c([N+](=O)[O-])c1Nc1ncc(C(F)(F)F)cc1Cl |  | 24.5 µM (active)
4 | CCCCN(CCCC)C(=S)[S-].CCCCN(CCCC)C(=S)[S-].[Ni+2] | 0.613% [at 35.3 µM] (inactive) | 
5 | CC(=O)[O][Sn]([c]1ccccc1)([c]1ccccc1)[c]1ccccc1 |  | 11 µM (active)
6 | COC(=O)/C=C(\C)OP(=O)(OC)OC | 1.01% (inactive) | 
7 | CSC(C)(C)/C=N/O | 5.12% (inactive) | 
8 | O=C(O)[C@H](O)[C@@H](O)C(=O)O | 1.73% (inactive) | 
9 | CCn1cc[n+](C)c1 (tested in a mixture with another compound) | -0.594% (inactive) | 
10 | C[C@@H]1CC2=CC(=O)CC[C@@H]2[C@H]2CC[C@@]3(C)[C@@H](CC[C@]3(C)O)[C@@H]21 | -0.831% [at 35.3 µM] (inactive) | 
11 | Cc1ccccc1OP(=O)(Oc1ccccc1C)Oc1ccccc1C | -5.5% (inactive) | 
12 | C[C@]12C/C(=C/O)C(=O)C[C@@H]1CC[C@@H]1[C@@H]2CC[C@@]2(C)[C@H]1CC[C@]2(C)O | -22.2% [at 35.3 µM] (inactive) | 
13 | O=C(O)CCCCCCNC1c2ccccc2CCc2ccccc21 | -0.256% [at 35.3 µM] (inactive) | 
14 | CCCN | -0.264% (inactive) | 
15 | Nc1cc(Cl)ccc1Cl | 3.34% (inactive) | 
16 | CC(Cc1ccc(O)cc1)NCC(O)c1cc(O)cc(O)c1 (stereo not given) | -5.89% [at 35.3 µM] (inactive) | 
17 | O=[N+]([O-])c1cccc2cccc([N+](=O)[O-])c12 | -12% (inactive) | 
18 | CCC[CH2][Sn]([CH2]CCC)([O]C(C)=O)[O]C(C)=O | -26.7% (inactive) | 
19 | C=C(C)C(=O)[O][Sn]([CH2]CCC)([CH2]CCC)[CH2]CCC |  | 0.616 µM (active)
20 | O=c1c2ccccc2c(=O)c2c1cc(Cl)c1[nH]c3c([nH]c12)c(Cl)cc1c(=O)c2ccccc2c(=O)c13 | -10.7% (inactive) | 

Row | SMILES | viability change, negative = cytotoxic | Potency
21 | Cc1nn(-c2cc(NS(C)(=O)=O)c(Cl)cc2Cl)c(=O)n1C(F)F | 8.59% (inactive) | 
22 | CC(=O)[O][Pb]([c]1ccccc1)([c]1ccccc1)[c]1ccccc1 |  | 3.47 µM (active)
23 | CCOP(=S)(NC(C)C)Oc1ccccc1C(=O)OC(C)C (stereo not given) | -20.3% (inactive) | 
24 | CC(C)C(Nc1ccc(C(F)(F)F)cc1Cl)C(=O)OC(C#N)c1cccc(Oc2ccccc2)c1 (stereo not given) | -22.7% (inactive) | 
25 | CC(C)=CCN1CC[C@@]2(C)c3cc(O)ccc3C[C@@H]1[C@@H]2C | -6.82% (inactive) | 
26 | Nc1c(Cl)c(Cl)c(Cl)c(Cl)c1Cl | -0.914% (inactive) | 
27 | [Cl][Hg][c]1ccccc1 |  | 2.75 µM (active)
28 | O=c1[nH]c2cc(Cl)ccc2n1C1CCNCC1 | 4.59% [at 35.3 µM] (inactive) | 
29 | CC(=O)O.CC(=O)O.CC(=O)O.CC(=O)O.CC(=O)O.CC(=O)O.CC(=O)O.O.O.[Cr].[Cr].[Cr] | 0.983% (inactive) | 
30 | CCC(C)Br (stereo not given) | -7.97% (inactive) | 
31 | CCN(CC)C(=S)S |  | inactive
32 | CC(C)=CC1C(C(=O)OC(C#N)c2cccc(Oc3ccccc3)c2)C1(C)C (stereo not given) | -4.45% (inactive) | 
33 | CC(=O)[O-].CC(=O)[O-].CC(=O)[O-].[Cr+3] | -1.15% (inactive) | 
34 | Clc1cc(Cl)c(-c2cc(Cl)c(Cl)cc2Cl)cc1Cl | 2.99% [at 35.3 µM] (inactive) | 
35 | O=[N+]([O-])c1ccccc1-c1ccccc1 | -1.23% (inactive) | 
36 | C#CCC1=C(C)C(OC(=O)C2C(C=C(C)C)C2(C)C)CC1=O (stereo not given) | -14.8% (inactive) | 
37 | CC(C)(C)c1ccc(OP(=O)(Oc2ccccc2)Oc2ccccc2)cc1 | -13.6% (inactive) | 
38 | O=Cc1ccccc1 | 1.49% (inactive) | 
39 | CCCCn1cc[n+](C)c1.[Cl][Fe-]([Cl])([Cl])[Cl] | -11.9% (inactive) | 
40 | CC(=O)[O-].CC(=O)[O-].[Co+2] | -0.301% (inactive) | 
